Bioassay records from PubChem BioAssay.
Sampled rows, rich in hits. Any-hit rate of the full collection: about 13%.
G9a inh = qHTS Assay for Inhibitors of Histone Lysine Methyltransferase G9a; Histone-lysine N-methyltransferase EHMT2 (Homo sapiens), Q96KQ7; G9a H3K9 monomethylation, AlphaScreen, 2 h; Potency, µM (series often up to 102 µM), for the others: at the highest dose activity, negative = inhibition, hits mostly inhibitors; 350,000 compounds, 8.8% hits; note: potency is the fitted concentration of half-maximal effect; % is set by controls: 0 for no effect and ±100 for the full control effect; nearly all actives have a fitted effect of over 75% in size
Target sequence (Q96KQ7 913-1193 limits assumed): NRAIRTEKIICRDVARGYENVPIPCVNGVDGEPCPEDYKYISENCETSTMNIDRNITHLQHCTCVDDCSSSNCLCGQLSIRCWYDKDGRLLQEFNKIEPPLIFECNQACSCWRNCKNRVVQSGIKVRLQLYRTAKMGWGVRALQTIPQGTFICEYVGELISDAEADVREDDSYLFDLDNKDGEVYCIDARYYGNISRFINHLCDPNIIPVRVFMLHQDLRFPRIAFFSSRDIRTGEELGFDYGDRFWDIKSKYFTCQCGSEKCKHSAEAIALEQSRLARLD
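Quantitative HTS format: methyltransferase activity on a biotin-tagged H3K9 peptide is measured by AlphaScreen, using a rabbit anti-monomethyl-H3K9 antibody with streptavidin donor and anti-IgG acceptor beads. Final levels are 20 nM enzyme, 500 nM peptide, 20 uM SAM; 2 h RT.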
Sfp inh = qHTS Assay for Inhibitors of Bacillus subtilis Sfp phosphopantetheinyl transferase (PPTase); Biochemical Sfp PPTase activity, qHTS; Potency, µM, for inactives: largest response in the series, negative = inhibition, hits mostly inhibitors; 310,000 compounds, 3.5% hits; AID 1490, 2009;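 note: the enzyme is Sfp with the accession as filed and its product quenches rhodamine fluorescence; potency is the fitted concentration of half-maximal effect; 0% = enzyme reaction without inhibitor and -100% = no enzyme wells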
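Buffer: 50 mM Hepes-Na pH 7.6, 10 mM MgCl2, 0.01% Nonidet P-40, 0.01% BSA. Enzyme 15 nM, pre-exposed to compound 15 min; substrates then added and fluorescence change tracked over 30 min.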
LMNA splice mod = qHTS Assay for Modulators of Lamin A Splicing | AID 1487, 2009 | 200,000 compounds, 0.01% hits | Potency, µM (top dose mostly 46.1 µM), inactives show top-dose ratio change, negative = inhibition, actives largely listed as inhibitors | HeLa LMNA splicing GFP/RFP minigene ratio, 48 h; active = well fitted inhibition curve with a large enough effect in the signal ratio, with a control signal flat, not every such curve was filed as active; inconclusive = small, poorly fitted or top-dose-only effect, or effect the other way, or a change in a side signal; the % refers to the signal ratio; note: potency is the fitted concentration of half-maximal effect; % is set by controls: 0 for no effect and ±100 for the full control effect
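Read-out is the ratio of GFP to DsRed2 object intensity, acquired by 488 nm laser-scanning cytometry on HeLa lamin A-EGFP minigene reporter cells. Compound incubation 48 hrs at 37 °C in Opti-MEM with 2% FBS; DMSO 0.5% final.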
miR-21 reporter = qHTS Assay for Modulators of miRNAs and/orActivators of miR-21. HeLa miR-21 FLuc reporter, luciferase, 48 h. Potency, µM (top dose mostly 38.3 µM), for the others: at the highest dose activity change, positive = activation, hits mostly activators. 340,000 tested, under 10 active. AID 2288, 2010;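 note: % of control where 0% means no effect; miR-21 action dims this reporter so a rising signal means less miR-21 action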
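HeLa cells stably expressing CMV-driven firefly luciferase with a downstream miR-21 binding sequence, endogenously expressing miR-21, were treated with titrations (up to about 40uM final) for 48 hours at 37 degree Celsius. Luciferase luminescence was read after lysis.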
ALDH1A1 block = qHTS Assay for Inhibitors of Aldehyde Dehydrogenase 1 (ALDH1A1); Aldehyde dehydrogenase 1A1 (Homo sapiens), P00352; 220,000 compounds, 7.3% hits; Potency, µM (doses to about 75.3 µM), for inactives: at the top dose activity, negative = inhibition, most hits filed as inhibitors; Purified ALDH1A1, NADH fluorescence, propionaldehyde substrate; active = well fitted inhibition curve with a large enough effect, not every such curve was filed as active; inconclusive = small, poorly fitted or top-dose-only effect, or another doubt; inactive = no such curve, though single readings can be large or run the other way;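 note: potency is the fitted concentration of half-maximal effect; plate controls were no enzyme wells and a reference inhibitor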
Target sequence (P00352 whole entry, looked up): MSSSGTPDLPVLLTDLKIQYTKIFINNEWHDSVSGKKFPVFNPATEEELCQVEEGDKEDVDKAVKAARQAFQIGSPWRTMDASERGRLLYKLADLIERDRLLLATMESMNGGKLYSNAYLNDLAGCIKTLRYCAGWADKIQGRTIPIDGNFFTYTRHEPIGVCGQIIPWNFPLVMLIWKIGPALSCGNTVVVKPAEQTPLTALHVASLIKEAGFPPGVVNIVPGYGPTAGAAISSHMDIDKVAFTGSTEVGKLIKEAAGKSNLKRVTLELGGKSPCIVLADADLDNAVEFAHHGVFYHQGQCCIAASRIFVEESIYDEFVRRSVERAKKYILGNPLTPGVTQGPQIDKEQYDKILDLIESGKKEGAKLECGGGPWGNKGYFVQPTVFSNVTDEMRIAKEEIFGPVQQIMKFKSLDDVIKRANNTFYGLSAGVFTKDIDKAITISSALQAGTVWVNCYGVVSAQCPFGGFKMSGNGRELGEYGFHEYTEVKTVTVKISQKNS
JMJD2E inh = qHTS Assay for Inhibitors of Human Jumonji Domain Containing 2E (JMJD2E) | AID 2147, 2009 | Lysine-specific demethylase 4E (Homo sapiens), B2RXH2 | JMJD2E catalytic domain, FDH-coupled NADH fluorescence (FDH is formaldehyde dehydrogenase) | 230,000 compounds, 1.6% hits | Potency, µM (series often up to 57.1 µM), without a hit: top-dose activity change, negative = inhibition, actives largely listed as inhibitors; active = well fitted inhibition curve with a large enough effect, not every such curve was filed as active; inconclusive = small, poorly fitted or top-dose-only effect, or another doubt; inactive = no such curve, though single readings can be large or run the other way;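 note: potency is the fitted concentration of half-maximal effect; 0% = wells with enzyme and -100% = buffer wells without enzyme; nearly all actives have a fitted effect of over 50% in size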
* hit, by the source's call; ? = inconclusive; . = no result given; [ ] = remark or other dose. Unless noted, calls come from the whole dose curve; as a rule, active = well fitted curve in the direction sought with a large enough effect; inconclusive = small, poorly fitted or top-dose-only effect, or another doubt; inactive = no such curve, though single readings can be large; an effect the other way counts as inactive or inconclusive.

SMILES | G9a inh | Sfp inh | LMNA splice mod | miR-21 reporter | ALDH1A1 block | JMJD2E inh
CCOC(=O)N1CCC(N2C(=O)c3ccc(C(=O)NCc4ccco4)cc3C2=O)CC1 | 71µM* | -21% | -7% | -9% | 12µM* | -1%
Cc1occc1C(=O)N1CCCC(N2CCN(c3ccccc3F)CC2)C1 (stereo not drawn) | -12%[12.7 µM] | 1% | . | -7% | . | .
Cc1ccc(N2CC(C)Cn3c2nc2c3c(=O)n(CC(=O)O)c(=O)n2C)cc1 (stereo not drawn) | 0%[59 µM] | . | . | 0% | . | .
CCOC(=O)C1/C(=N\O)CC(C)(O)C(C(=O)OCC)C1c1ccc(N(C)C)cc1 (stereo not drawn) | 18µM* | 50µM* | 6% | -5% | ? | ?
COc1cc(/C=N/Nc2nc3ccccc3[nH]2)cc(OC)c1O | 28µM* | 14µM* | ? | -5% | 1% | ?
CCCn1c(NCc2ccccn2)nc2ccccc21 | 5.6µM* | ? | -3% | -23% | -12% | ?
CCCCC(=O)N/N=C/c1ccc(Sc2cccc3cccnc23)o1 | ? | 35µM* | -20% | -6% | -10% | -2%
COCCNc1oc(Cc2cccc3ccccc23)nc1C#N | 79µM* | 21% | . | -5% | . | .
CCCCCNc1nc(-c2ccccc2)cs1 | ? | 0% | -10% | -62% | ? | -6%
CO[C@@]1(NC(=O)Cc2cccs2)C(=O)N2C(C(=O)O)=C(COC(N)=O)CS[C@@H]21 | ? | -23% | ? | -5% | 1% | 32µM*
O=C(CNCc1ccco1)Nc1ccccc1-n1cccc1 | 13µM* | -5% | -8% | -4% | -1% | ?
CCCNC(=O)c1csc2c1CCCCC2 | 15%[59 µM] | 6% | 1% | -13% | 6% | 4%
CC=O | . | . | . | . | 5% | .
CCOc1cc(C=O)cc(Cl)c1OCC(N)=O | 8% | -10% | . | 1% | 7.1µM* | -8%
Cc1ccc(NCc2nnc(SCC(=O)c3ccccc3)o2)c(C)c1 | ? | -10% | ? | -9% | -3% | 0%
CC(O)CN(CCC(N)=O)CCC(N)=O (stereo not drawn) | 35µM* | -14% | 3% | 0% | 5% | -8%
CC(=O)OCC1OC(C#CCCc2ccccc2)C=CC1OC(C)=O (stereo not drawn) | . | 5% | . | . | ? | .
CCOC(=O)N=Nc1c(O)n(CC(=O)OC)c2ccccc12 | -1% | 7% | . | 2% | 7.1µM* | -13%
N#Cc1c(-c2ccncc2)cc(-c2ccc(F)cc2)nc1N | 37% | 6% | . | -7% | . | .
CCn1c(=O)c(=O)n(CC)c2cc(N3CCCCC3)c(NC(=O)c3cccc(OC)c3)cc21 | -35%[59 µM] | . | . | 0% | . | .
COc1ccccc1OCc1nc(C#N)c(N2CC(C)CC(C)C2)o1 (stereo not drawn) | 45µM* | 15% | ? | -2% | -2% | 2%
Cn1c(N)c(C(=O)COC(=O)Cc2ccc(F)cc2)c(=O)n(C)c1=O | -1% | . | . | . | . | .
NNC(=O)c1cc(-c2ccc(O)cc2)nc2ccc(Br)cc12 | -2% | 9% | ? | 0% | 14µM* | 10%
COc1ccc(/C=C/C(=O)NC(=S)Nc2ccc(S(N)(=O)=O)cc2)cc1OC | -8%[0.501 µM] | 15% | . | -4% | . | .
COCCNC(=O)CSc1cc(-c2ccccc2)c2ccc(OC)cc2n1 | 22µM* | -19% | -15%[46 µM] | 5% | ? | ?
SMILES | G9a inh | Sfp inh | LMNA splice mod | miR-21 reporter | ALDH1A1 block | JMJD2E inh
CCN(CC)CCn1c(NCc2cccc(OC)c2)nc2ccccc21 | 50µM* | -7% | -2% | -15% | 2% | -7%
CCOc1ccc(-n2c(SCC(=O)Nc3cc(OC)c([N+](=O)[O-])cc3C)nc3ccccc32)cc1 | -22%[59 µM] | 19% | 5% | 1% | -2% | -7%
COc1ccc(CCNC(=O)c2csc3c2CCCC3)cc1 | ? | 12% | -27%[46 µM] | -22% | 0.79µM* | -7%
CCN(C(=O)CSc1ncccn1)c1c(N)n(Cc2ccccc2)c(=O)[nH]c1=O | 50µM* | . | . | . | . | .
CC1(C)CC(=O)C2=C(C1)N(Cc1cccnc1)C(=O)C2(NC(=O)c1cccnc1)C(F)(F)F (stereo not drawn) | 8% | 32% | -7% | -2% | 3% | -3%
N#CC1(NC(=O)COc2ccccc2[N+](=O)[O-])CCCCC1 | 18µM* | . | . | . | . | .
Cc1ccc(Cl)cc1NC(=O)c1oc2c(c1C)-c1[nH]ncc1CC2 | -6%[59 µM] | . | . | ? | . | .
CC(C)CNC(=S)Nc1ccc(S(N)(=O)=O)cc1 | 40µM* | -15% | -2% | -11% | ? | 8%
COc1ccc(CNC(=O)c2ccc3c(c2)NC(=O)C(C)S3)cc1 (stereo not drawn) | 10µM* | 22µM* | ? | -33% | 10µM* | -1%
CCCCOC(=O)C(C)Nc1n[nH]c(=S)[nH]c1=O (stereo not drawn) | ? | 50µM* | 13% | -12% | ? | 2%
COCc1ccc(CN2CCCCC2C(=O)Nc2ccc(Oc3ccccc3)nc2)o1 (stereo not drawn) | . | 6% | . | 3% | . | .
CCCOc1ccc(N2C(=O)CC(NCC#N)C2=O)cc1 (stereo not drawn) | 60% | 14% | . | 2% | . | .
CCc1cccc(CC)c1NC(=O)CSc1nnc(C2CC2)n1C | 12% | 14% | . | 3% | . | .
CCOc1ccc(-c2nc(Cn3ccn4nc(-c5ccc(OCC)c(Cl)c5)cc4c3=O)c(C)o2)cc1 | 12%[59 µM] | . | . | -7% | . | .
O=C(/C=C/c1ccc(OC(F)F)cc1)OCC(=O)N1CCc2ccccc21 | 45µM* | . | . | . | . | .
COc1c(-c2ccc(O)c(O)c2)oc2cc(O)cc(O)c2c1=O | -22%[12.7 µM] | -13% | . | 22% | -7% | 14µM*
O=C(NCCC1=CCCCC1)C1CCN(S(=O)(=O)c2ccc(Br)s2)CC1 | 10% | 23% | ? | 1% | 19µM* | 5%
Fc1ccc(/C=N/Nc2nn[nH]n2)cc1 | 3% | ? | . | 2% | 11% | 16%
Cc1ccc(S(=O)(=O)Nc2ccc(NC(=O)/C=C/C(=O)O)cc2)cc1 | ? | 5% | 6%[46 µM] | -1% | 35µM* | 7%
CCOC(=O)N1CCN(C(=O)COc2cccc3c2CCN(Cc2ccccc2C)C3=O)CC1 | -9%[59 µM] | 4% | ? | -5% | 25µM* | 7%
